# Measurements: PubChem BioAssay AID485270 (The Scripps Research Institute Molecular Screening Center, 2010)
# In all, about 330,000 compounds went through this assay and about 5,800 (1.8%) were called active. The full list was thinned out, with actives kept by preference. Unmarked numbers belong to inactive results. Rule as the data show it: active = inhibition mostly above about 38% (no sharp cut-off); inactive = mostly below about 40%.
# Molecular target: Orexin/Hypocretin receptor type 1 (Homo sapiens) (UniProt O43613)
# Sequence (O43613 whole entry, looked up): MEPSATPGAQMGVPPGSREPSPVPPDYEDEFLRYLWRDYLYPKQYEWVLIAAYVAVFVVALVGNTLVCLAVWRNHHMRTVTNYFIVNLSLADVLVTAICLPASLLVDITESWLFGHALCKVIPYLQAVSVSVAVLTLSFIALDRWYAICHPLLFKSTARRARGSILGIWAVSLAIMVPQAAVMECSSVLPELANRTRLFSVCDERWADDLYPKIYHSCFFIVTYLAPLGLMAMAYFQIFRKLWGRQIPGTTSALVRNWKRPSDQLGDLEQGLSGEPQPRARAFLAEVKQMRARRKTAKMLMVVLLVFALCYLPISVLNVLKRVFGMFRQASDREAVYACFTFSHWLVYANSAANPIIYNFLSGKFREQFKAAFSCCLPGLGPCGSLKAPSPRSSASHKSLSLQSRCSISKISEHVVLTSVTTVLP
# Experiment: blocks the human orexin 1 receptor (AID 485270);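 also: 0% = agonist challenge alone and 100% = reference antagonist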
# Conditions: OX1R-expressing cells, FRET antagonist read-out; at 6.6 µM; stronger effect = higher value
row,SMILES,inhibition
1,COc1ccc(NC(=O)C2CCCN(S(=O)(=O)c3cccc4cccnc34)C2)cc1OC (configuration not stated),22.1%
2,CC(=O)Nc1ccc(Nc2c([N+](=O)[O-])cc(S(C)(=O)=O)cc2[N+](=O)[O-])cc1,98% (active)
3,COc1ccc(C2=Nn3c(nnc3-c3ccccc3OC)SC2)cc1OC1CCCC1,11.2%
4,CCOC(=O)c1ccc(NNC(C)=O)c([N+](=O)[O-])c1,26.7%
5,CCCc1cc(=O)[nH]c(SCC(=O)Nc2ccc(C(=O)Nc3ccccc3OC)cc2)n1,14.2%
6,CCN1C[C@@H]2[C@@H]3C(=O)N(Cc4ccccc4)C(=O)[C@@H]3[C@](Cc3ccccc3)(C(=O)OC)N2C1=NC1CCCCC1,5.88%
7,COc1ccccc1C(=O)NCC(=O)OCC(=O)NNC(=O)c1ccc(Br)cc1,2.31%
8,Cc1c(C#N)c2ncn(CC#N)c(=O)c2n1-c1ccccc1,16.1%
9,CCN(C[C@H]1N[C@@](CC)(C(=O)OC)[C@H]2C(=O)N(C)C(=O)[C@@H]12)C(=O)Nc1ccc(F)cc1,-4.34%
10,CCc1noc(C)c1C(=O)Nc1nc2ccc(OC)cc2s1,25.1%
11,COc1ccc(OC)c(NC(=O)COC(=O)Cc2ccsc2)c1,5.5%
12,COc1cc(OC)c(S(=O)(=O)Nc2ccccc2C(=O)O)cc1S(=O)(=O)Nc1ccccc1C(=O)O,3.5%
13,COc1ccc(-c2nc(CS(=O)CC(=O)NCc3ccccn3)c(C)o2)cc1 (configuration not stated),1.65%
14,Cc1ccc(F)cc1NC(=O)CSCc1c(C)noc1C,-1.27%
15,O=C(NN=C1CCC(=NNC(=O)c2cccnc2)CC1)c1cccnc1,1.73%
16,O=C(O)C1CCN(c2ccc([N+](=O)[O-])cc2[N+](=O)[O-])CC1,40.7% (active)
17,CN1C(=O)/C(=C\c2cc(Br)cs2)c2ccccc21,63.8% (active)
18,Fc1ccccc1-c1cc2cc3c(cc2cn1)OCO3,66% (active)
19,C=C1c2cccc(OC)c2O[C@H](C(=O)OCC)[C@@H]1CCCCCC,1.8%
20,CSCCC1NC(=O)N(CC(=O)Nc2cccc(S(=O)(=O)N3CCCCCC3)c2)C1=O (configuration not stated),12.6%
21,Cc1nc(C)c(-c2nnc(-c3cccc(S(=O)(=O)N(C)C)c3)o2)cc1C(=O)NN,1.5%
22,Cc1ccc(C(=O)Nc2nnc(C3=COCCO3)o2)cc1C,9.95%
